Test systems include HCT-15 colon; HT29 colon; SNB-19 CNS; U251 CNS; PC-3 prostate; SK-MEL-5 melanoma; UACC-62 melanoma; SK-MEL-28 melanoma; SK-MEL-2 melanoma; EKVX NSCLC; UO-31 renal; TK-10 renal; ACHN renal; CAKI-1 renal; CCRF-CEM leukemia; LOX IMVI melanoma; SN12C renal; A498 renal; MOLT-4 leukemia; SNB-75 CNS.
Holding throughout (test): NCI-60 one-dose screen, 48 h (100 = growth as untreated, 0 = no growth, -100 = all killed)
What all share (settings): 10 µM unless noted

The structures appear in SMILES notation. Several values for one entry are separate records, joined by “and”; a condition that tells them apart may be missing. Identical values can stand only once. Compounds without any hit were thinned out: in the full panel of roughly 83,000, 20% have a hit.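 Each cell line was grown in a 96-well plate and treated with one concentration of compound for 48 hours. Values below 10 were considered active.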 Unmarked numbers belong to inactive results. Activity calls are given as the source filed them.

Take `CC(=O)NC(Cc1ccccc1)C(=O)Oc1ccc2ccccc2c1` (configuration not stated): the growth with HCT-15 colon is 87.4% and 102%; with HT29 colon, 114% and 96.4%; with SNB-19 CNS it was 113%; in the assay with U251 CNS, 97.7% and 102%; in the assay on PC-3 prostate it was 85.5% and 90.6%; in the assay on SK-MEL-5 melanoma it was 101%. Further, the growth is 98.8% and 99.8% with UACC-62 melanoma; 117% and 105% in the assay on SK-MEL-28 melanoma; 108% and 113% in the assay on SK-MEL-2 melanoma; 114% and 96.4% with EKVX NSCLC; 64.8% and 86.6% in the assay on UO-31 renal; 118% and 111% in the assay with TK-10 renal. Also, the growth with ACHN renal is 94.6% and 97.4%; with CAKI-1 renal, 94.8% and 98.1%; in the assay with CCRF-CEM leukemia it was 100% and 86.6%.
Regarding `CC1=C(/C=C/C(C)=C/C=C/C(C)=C/C(=O)Nc2ccc(O)cc2)C(C)(C)CCC1`, the growth in the assay with HCT-15 colon is 57%; with HT29 colon, 34.6%; in the assay on SNB-19 CNS, 80.2%; in the assay on U251 CNS, 66.8%; in the assay on PC-3 prostate, 52.2%; in the assay on SK-MEL-5 melanoma, 43.9%. For the same molecule, the growth in the assay with UACC-62 melanoma is 22%; in the assay with LOX IMVI melanoma, 2.64% (active); in the assay on SK-MEL-28 melanoma, 61.7%; with SK-MEL-2 melanoma, 78.6%; in the assay with EKVX NSCLC it was 64.7%; in the assay with SN12C renal, 39.2%. For the same molecule, the growth with UO-31 renal was -4.99% (active); in the assay with TK-10 renal, 103%; in the assay with ACHN renal it was 52.2%; in the assay on CAKI-1 renal, 47%; with A498 renal it was 71.4%; with CCRF-CEM leukemia, 19.5%. Moreover, in the assay with MOLT-4 leukemia, the growth was 7.55% (active).
For `Nc1ccc(N=Nc2ccc(S(=O)(=O)O)cc2)cc1S(=O)(=O)O`, the growth in the assay with HCT-15 colon was 102% and 96.7%; in the assay on SNB-75 CNS it was 106% and 81.6%; in the assay with SNB-19 CNS it was 96.5%; in the assay on U251 CNS, 99.6% and 95.5%; in the assay with PC-3 prostate it was 92.2% and 74%; with SK-MEL-5 melanoma, 111% and 103%. For the same molecule, the growth in the assay with UACC-62 melanoma is 104% and 94.8%; with LOX IMVI melanoma, 93.7% and 92.1%; with SK-MEL-28 melanoma, 109% and 104%; in the assay with SK-MEL-2 melanoma it was 98.7% and 82.5%; in the assay with EKVX NSCLC, 96.3% and 109%; with SN12C renal it was 105% and 96.1%. For the same molecule, the growth is 81.4% and 93.4% with UO-31 renal; 115% and 97.6% in the assay with TK-10 renal; 99.8% and 100% with ACHN renal; 79.6% and 88.4% with CAKI-1 renal; 102% and 111% in the assay on A498 renal; 83.6% and 46.6% in the assay on CCRF-CEM leukemia. Moreover, the growth in the assay on MOLT-4 leukemia is 108% and 117%.
Take `CC(C(=O)O)n1cc(C#N)c(=O)[nH]c1=O` (configuration not stated): the growth in the assay on HCT-15 colon was 104% and 102%; in the assay with HT29 colon, 110% and 104%; in the assay on SNB-19 CNS, 107% and 101%; in the assay with U251 CNS, 111% and 107%; in the assay on PC-3 prostate it was 95.3%; with SK-MEL-5 melanoma, 105% and 102%. Besides, the growth is 103% and 99.7% in the assay on UACC-62 melanoma; 110% and 98.6% in the assay on LOX IMVI melanoma; 110% with SK-MEL-28 melanoma; 120% and 102% in the assay with SK-MEL-2 melanoma; 95.6% and 110% in the assay on EKVX NSCLC; 98.6% and 96.1% with SN12C renal. For the same molecule, the growth with UO-31 renal is 81.3% and 82.4%; in the assay on ACHN renal, 100% and 96.5%; with CAKI-1 renal it was 86.5% and 93.1%; with CCRF-CEM leukemia, 91.6% and 103%; with MOLT-4 leukemia, 90% and 107%.
For the molecule `Cc1n[nH]c(=O)n(/N=C\c2c[nH]c3ccccc23)c1=O`, the growth in the assay on HCT-15 colon is 105%; with HT29 colon, 101%; with SNB-19 CNS, 105%; in the assay on U251 CNS, 98.8%; with PC-3 prostate, 97.9%; with SK-MEL-5 melanoma it was 102%. For the same molecule, the growth was 107% in the assay with UACC-62 melanoma; 99.4% in the assay on LOX IMVI melanoma; 105% in the assay on SK-MEL-28 melanoma; 109% in the assay on EKVX NSCLC; 99.8% with SN12C renal; 60.6% with UO-31 renal. Further, the growth was 100% in the assay on TK-10 renal; 98.5% in the assay with ACHN renal; 98.4% with CAKI-1 renal; 95.9% in the assay on CCRF-CEM leukemia; 91.6% in the assay on MOLT-4 leukemia.

The record behind these values is PubChem BioAssay (NCI).
